# Rows were chosen to be rich in hits. Some 28% of all compounds tested hit in one or more screens of this group.
# CYP2C9 inh = blockers of cytochrome P450 2C9 activity – biochemical, luminescence, ADME assay, primary screen; AID 777, 2007; P11712; inhibition, % at 5 µM; CYP2C9 Supersomes, luciferin-H conversion; 96,000 tested, 20% active;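 active means blocking of liver enzyme CYP2C9 beyond about 50% at 5 µM, limit read from the data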
# Target sequence (P11712 whole entry, looked up): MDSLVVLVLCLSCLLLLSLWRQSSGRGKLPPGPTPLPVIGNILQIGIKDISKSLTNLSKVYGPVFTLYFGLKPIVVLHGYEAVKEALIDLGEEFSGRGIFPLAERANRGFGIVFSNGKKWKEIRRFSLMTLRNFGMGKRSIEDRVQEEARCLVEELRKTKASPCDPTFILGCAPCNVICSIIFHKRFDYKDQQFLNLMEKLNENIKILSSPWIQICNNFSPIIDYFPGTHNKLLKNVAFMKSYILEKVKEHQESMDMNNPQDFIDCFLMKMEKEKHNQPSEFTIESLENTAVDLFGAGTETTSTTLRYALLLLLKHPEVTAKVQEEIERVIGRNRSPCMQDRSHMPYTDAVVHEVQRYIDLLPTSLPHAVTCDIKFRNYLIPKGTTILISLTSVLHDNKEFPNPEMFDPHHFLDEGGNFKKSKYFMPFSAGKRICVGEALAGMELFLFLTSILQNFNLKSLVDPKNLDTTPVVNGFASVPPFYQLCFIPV
# CD11b adhes inh = inhibitors of CD11b/CD18 adhesion to fibrinogen, primary screen, K562 cells, luminescence; Integrin beta-2 (Homo sapiens) + Integrin alpha-M (Homo sapiens), P05107+P11215; ATPlite luminescence; Mn2+ added to activate the integrin; inhibition, % at 10 µM; 93,000 tested, 0.54% active;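 active means primary inhibition of 50% or more at 10 µM, then 40% or more on retest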
# CYP2C19 act = human CYP2C19 activators, primary screen, biochemical, luminescence; 96,000 tested, under 10 active; recombinant CYP2C19, luciferin-H EGE luminescence; active compounds read high; 0 = fully inhibited enzyme, 1 = untreated enzyme; AID 1025, 2008; activation factor at 5 µM; Cytochrome P450 2C19 (Homo sapiens), P33261;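 active means activation factor of at least 2 at 5 µM in the primary screen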;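 further: 0 = wells with 2.5 mM tranylcypromine and 1 = vehicle-only wells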
# CYP2C9 activ = human CYP2C9 activators, primary screen, biochemical, luminescence. Cytochrome P450 2C9 (Homo sapiens), P11712. 96,000 tested, 1.4% active. activation factor at 5 µM. recombinant CYP2C9, luciferin-H conversion; active compounds read high; factor 1 = untreated enzyme, 0 = blocked;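 active means activation factor of 2 or more for CYP2C9 at a 5 µM dose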;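 further: 0 = sulfaphenazole-blocked wells and 1 = vehicle-only wells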
# CYP2C19 inh = blockers of cytochrome P450 2C19 activity – biochemical, luminescence, ADME assay, primary screen | AID 778, 2007 | CYP2C19 Supersomes, luciferin-H EGE luminescence, 30 min | inhibition, % at 5 µM | 96,000 tested, 21% active;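 active means CYP2C19 inhibition above a set limit at 5 µM in the primary screen, cut at about 50% in these data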;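 further: plate controls were negative control wells for no effect and 2.5 mM tranylcypromine positive control for full effect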
# Mac1 fbg enh = enhancers of CD11b/CD18 adhesion to fibrinogen, primary screen, K562 cells, luminescence; ATPlite luminescence; activation, % at 10 µM; 93,000 tested, 0.07% active; AID 1499, 2009;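 active means 10 µM primary screen giving 50% or more activity, confirmed by 40% or more on retest at that dose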
# Starred values were filed as active, the others as inactive; . = no result given.
SMILES,CYP2C9 inh,CD11b adhes inh,CYP2C19 act,CYP2C9 activ,CYP2C19 inh,Mac1 fbg enh
COc1cc2c(cc1NC(=O)COC(=O)Cn1cnc3ccccc31)oc1ccccc12,61*,-11,0.6,0.4,40,6
COc1cc(C)c(C)cc1S(=O)(=O)N1CCN(Cc2ccccc2)CC1,63*,13,0.1,0.4,89*,7
O=C(CSc1nc2ccccc2o1)Nc1ccc(Cl)cc1,50,1,0.8,0.5,24,-1
CCOC(=O)N1CCC(=NNC(=O)COc2cccc(C)c2)CC1,.,-7,.,.,.,5
CCOC(=O)c1c2ccc(OCC(=O)N/N=C/c3ccccc3C(F)(F)F)cc2n2ccccc12,59*,0,0.8,0.4,16,3
CCN(CC)S(=O)(=O)c1ccc(N2CCCCC2)c(NC(=O)/C=C/c2ccc(OC)c(OC)c2)c1,.,-20,.,.,.,15
Clc1ccc(CSc2nnc(CNc3cccc(Cl)c3)o2)cc1,25,29,0.5,0.7,53*,-5
CC(C)CCn1cnc2c(cnn2-c2ccc(Cl)cc2)c1=O,71*,-1,0.7,0.3,32,-2
CC(/C=C(\NC(=O)c1ccccc1)C(=O)N=Nc1c(O)[nH]c2ccc(C)cc12)=C\c1ccccc1,53*,-24,0.8,0.5,16,49
S=C(c1ccc(-c2ccc(Cl)cc2)o1)N1CCCCC1,80*,38,0.1,0.2,92*,-10
COC(=O)c1cc(-c2ccccc2)sc1NC(=O)c1cc(C)on1,.,-5,.,.,.,25
Cc1cc(C)n(-c2nnc(C)n2/N=C/c2cc(Br)ccc2OCc2ccccc2)n1,37,5,0.8,0.6,20,4
COc1ccc(/C=N/NC(=O)CNC(=O)C2COc3ccccc3O2)cc1OC (stereo unspecified),.,14,.,.,.,1
c1ccc(-n2nc3c(ccc4cnnc43)[nH]2)cc1,60*,-11,0.7,0.4,32,-4
COc1ccc(CCNC(=O)c2ccc(-c3ccc([N+](=O)[O-])cc3)o2)cc1OC,.,24,.,.,.,-6
CCCCN(CCCC)C(=O)c1nsnc1-c1ccccc1O,43,2,0.6,0.6,37,-3
CC(C)c1ccc(NC(=O)COC(=O)CCC(=O)c2cccs2)cc1,.,25,.,.,.,0
COc1ccc(-c2nc(Cn3c(SCc4ccc(F)cc4)nc4ccncc43)c(C)o2)cc1OC,90*,-2,0.1,0.1,89*,23
COc1ccc(C)cc1NC(=O)Nc1ccccc1,16,-20,0.7,0.8,29,4
Cc1ccc(CNC(=O)/C(C#N)=C\c2ccc(N(C)C)cc2)cc1,1,-3,1,1,-4,-4
O=C(CCN1CCN(c2ccccc2F)CC1)c1ccc(Br)cc1,34,11,0.5,0.7,50*,-3
CCCCC(NC(=O)c1ccc(Cl)cc1)C(=O)O (stereo unspecified),30,-11,1.1,0.7,-6,-1
O=C(c1cccc(F)c1)N1CCN(Cc2ccco2)CC1,10,-10,0.3,0.9,69*,-7
CC(C)NC(=O)c1ccc(-c2ccc(Cl)c(C(F)(F)F)c2)o1,-5,-13,1,1,3,-1
Cc1ccc(CNC(=O)CCS(=O)(=O)c2cccc3nonc23)cc1,-23,-22,0.6,1.2,37,-4
O=[N+]([O-])c1ccc2c(c1)C(N1CCOCC1)/C(=C/COc1ccc(F)cc1)O2 (stereo unspecified),54*,-23,0.2,0.5,84*,1
O=c1cc(-c2ccccc2)[nH]c2nc3ccccc3n12,76*,25,0.4,0.2,61*,-2
